TROY NFkB inh = blocks TROY-dependent signaling in reporter cells. inhibition, % at 10 µM. AID 1347056. 360,000 tested, 0.98% active. Q293 LMP1-TROYcd NF-kB luciferase reporter, 4 h;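 active means compounds whose plate-normalised and pattern-corrected inhibition of the luciferase reporter signal at the single screening dose is 50% or more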
TWEAK-Fn14 inh = inhibitors of TWEAK-Fn14 interaction signaling; TWEAK-stimulated Fn14 reporter cells, luciferase luminescence, 8 h; AID 1159606; 360,000 tested, 2% active; inhibition, % at 10 µM; in the data active means inhibition above about 50%
Peg3 promoter = reduces Peg3 promoter-driven luciferase expression in HeLa | HeLa PEG-Prom luciferase reporter, luminescence, overnight | inhibition, % at 20 µM | 360,000 tested, 1.7% active | AID 588405;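 active means inhibition of at least 50% at 20 µM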
Shn3 3UTR inh = Schnurri-3 reporter inhibition in Clone20 osteoblasts. Clone20 osteoblast Shn3 3'UTR firefly luciferase, 24 h. inhibition, % at 12.5 µM. AID 588674. 360,000 tested, 0.52% active;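 active means mean inhibition of at least 75% with every replicate also reaching 75%; inconclusive means mean inhibition at least 75% but some replicate below; inactive means mean inhibition below 75%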;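 further: 0% = median of neutral control wells and 100% = pilot-screen positive control compound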
MITF TRPM1 inh = MITF TRPM1 promoter inhibition in SK-MEL-5 cells. SK-MEL-5 TRPM1 promoter luciferase, 24 h. inhibition, % at 12.5 µM. 330,000 tested, 0.83% active;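 active means mean inhibition across replicates of 60% or more, whatever share of single replicates reaches that level; inconclusive means some that reach 60%, reason not given; inactive means mean inhibition across replicates below 60%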
EBV LMP1 NFkB = reduces LMP1-driven NF-kappaB luciferase signal; AID 504558; LMP1-induced NF-kappaB luciferase reporter cells, luminescence; 350,000 tested, 0.69% active; inhibition, % at 12.5 µM; in the data active means inhibition above about 41%; inconclusive means no clear call, values can overlap the other calls;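 further: 0% = neutral control wells and 100% = reference inhibitor control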
An asterisk follows results filed as active; ? = inconclusive; nt = no result shown. In the library only some 4.1% were active in any assay of this set; here they are far more common.

SMILES | TROY NFkB inh | TWEAK-Fn14 inh | Peg3 promoter | Shn3 3UTR inh | MITF TRPM1 inh | EBV LMP1 NFkB
O=C(N/N=C/c1ccccn1)c1sc2ccccc2c1Cl | 35 | 86* | -51 | 12 | 19 | 1
Oc1ccc2ccccc2c1/C=N/Nc1nnc(-c2ncc[nH]2)c2ccccc12 | 6 | 31 | 46 | 92* | 21 | 59*
Cc1ccc2nc(-c3ccc(NC(=O)COC(=O)c4ccc([N+](=O)[O-])o4)cc3)sc2c1 | 21 | 78* | -44 | 16 | 7 | 17
CCn1cc(C(=O)NCc2ccncc2)c(=O)c2cc(F)c(N3CCN(C(=O)c4ccco4)CC3)cc21 | -3 | 10 | 20 | 15 | nt | nt
O=C(Nc1cccc2[nH]ncc12)c1ccc(F)cc1 | 15 | 59* | -106 | -21 | -89 | 38
CC(C(=O)N1CCCCCC1)N(c1ccc(Cl)cc1)S(C)(=O)=O (centres undefined) | 2 | 1 | 8 | 18 | 4 | -13
C=CCC[C@H](Cc1ccc(F)cc1)C(=O)OC[C@H](Cc1c[nH]c2ccccc12)NC(=O)[C@H](CC=C)CC(=O)N(CCO)Cc1ccccc1 | 33 | 57* | 45 | 83 | 13 | 1
COc1ccc([C@H]2C[C@@H](O)[C@H](n3cc(COC(=O)c4ccccc4)nn3)CN2CC2CCCCC2)cc1 | 4 | 12 | 52* | -17 | nt | 6
CC(=O)N1CCc2cc(S(=O)(=O)NCCCN3CCC(C)CC3)ccc21 | 5 | -12 | -4 | -18 | -3 | 9
O=C(O)CSc1nnc(-c2ccc3c(c2)OCO3)o1 | 4 | 1 | 9 | -13 | -6 | 1
COc1ccc(OC)c(NC(=O)COC(=O)c2c3c(nc4ccccc24)CCCC3)c1 | 29 | 55* | 78* | 90* | -11 | 31
COc1cccc(/C=N/Nc2nc(Nc3ccc([N+](=O)[O-])cc3)nc(N3CCCC3)n2)c1O | -2 | 45 | 62* | 89* | 11 | 3
CC[C@H](CO)Nc1nc(Nc2cccc(Cl)c2)c2ncn(C(C)C)c2n1 | 61* | 71* | 94* | 41 | 32 | -14
NC(Cc1ccc(C(F)(F)F)cc1)c1csc(NC(=O)NCCc2ccccc2)n1 (centres undefined) | 4 | -5 | 109* | 52 | nt | nt
CCCCCCn1c2c(c(=N)c3c1CCC3)CCC2 | 59* | 28 | 40 | 70 | ? | ?
CCCCN(C=O)c1c(CC)nc2ccc(C(=O)N(C)Cc3ccccc3)cn12 | -6 | 7 | -5 | -1 | nt | nt
CCc1ccc(NC(=O)COC(=O)C2(c3ccc(Cl)cc3)CCCC2)cc1 | 37 | 44 | 16 | 43 | 10 | 61*
COc1ccc(/C=N/NS(=O)(=O)c2ccc(F)cc2)cc1CN1CCSCC1 | 4 | 1 | 16 | -6 | 11 | 6
CCOc1ccc(S(=O)(=O)N2CCOCC2)cc1NC(=O)CCOc1ccc(C(C)(C)C)cc1 | -3 | -1 | 6 | 29 | -5 | 5
COc1cc2c(O)c3c(c(-c4ccc5c(c4)OCO5)c2cc1OC)C(=O)OC3 | -12 | -60 | 81* | 80 | 27 | -241
CN(C)CCOc1ccc2c(c1)C(=O)C(=Cc1ncc([N+](=O)[O-])n1C)C2 | 18 | 0 | 103* | 51 | nt | 25
O=C(Oc1ccc(Cl)c2cccnc12)c1cccc([N+](=O)[O-])c1 | 5 | 21 | 18 | 55 | 19 | -5
Cc1ccc(C(=O)NCC(=O)Nc2ccc3c(c2)OCCO3)cc1 | -26 | -6 | -67 | -29 | -14 | -5
CC(C)c1cc(Cn2c3ccccc3c(=O)n2C(C)CBr)on1 (centres undefined) | 3 | 5 | 9 | 4 | nt | nt
Cc1nc2ccccc2c(=O)n1Cc1ccco1 | -1 | 1 | 9 | 5 | nt | nt
SMILES | TROY NFkB inh | TWEAK-Fn14 inh | Peg3 promoter | Shn3 3UTR inh | MITF TRPM1 inh | EBV LMP1 NFkB
COc1c2c(cc3oc(=O)c4c5ccc(O)cc5oc4c13)OC(C)(C)CC2 | 77* | 77* | -263 | -35 | -55 | -111
Cc1ccc(NS(=O)(=O)c2cc([N+](=O)[O-])ccc2NNC(=S)Nc2cccc(Cl)c2)c(C)c1 | 62* | 40 | 41 | 20 | 7 | 6
COCCN=c1scc(-c2cc(OC)c(OC)c(OC)c2)n1/N=C/c1c(C)[nH]c2ccccc12 | 20 | 54* | 53* | 8 | 6 | 10
CN(CC(=O)Nc1ccccc1Br)C(=O)CN1CCN(Cc2cccc(Cl)c2)CC1 | -16 | 7 | 3 | 20 | -8 | 2
CCc1cc2c(-c3ccccc3)cc(=O)oc2cc1OC(C)C(=O)NCC1CCC(C(=O)O)CC1 (centres undefined) | 8 | 5 | 17 | 6 | nt | 1
COc1ccc2oc(C(=O)OCc3nnc(-c4ccccc4)o3)c(C)c2c1 | -30 | -21 | -35 | 3 | -8 | -6
O=C(O)CCN1C(=O)S/C(=C\c2cccnc2)C1=O | 79* | -2 | 6 | -20 | 12 | -4
C[C@H]1CC[C@@]2(O[C@@H](CCO)C[C@H](O)[C@H]2O)O1 | -5 | 2 | -6 | 6 | 2 | 1
CC(C)(C)n1nc(-c2ccc(Cl)cc2)c2c(N)ncnc21 | 8 | -54 | 69* | 64 | -7 | 42*
C[C@@H]1CN([C@@H](C)CO)C(=O)CCCn2nncc2CO[C@H]1CN(C)S(=O)(=O)c1ccc(F)cc1 | 3 | -8 | -2 | -2 | nt | -2
O=C(O/N=C1\CCCc2ccccc21)c1cccs1 | 80* | -23 | -15 | -6 | -8 | -3
CCc1nn(CC(=O)NCCCN2CCN(CC)CC2)c(=O)c2cc3occc3n12 | -9 | 13 | -6 | -3 | 0 | 7
COC(=O)Cc1ccc(NC(=O)c2ccc(C(C)(C)C)cc2)cc1 | 19 | 45 | -44 | 73 | 59 | 48*
O=C(C=Cc1ccccc1)c1c[nH]c2ccccc2c1=O | 3 | 78* | 97* | -24 | 46 | -12
Cc1cc(C)c2cc3c(N)c(C(=O)N4CCOCC4)sc3nc2c1 | -19 | -3 | -39 | -23 | -49 | -27
Cc1ccc(S(=O)(=O)N[C@@H](C)C(=O)N2CCC(C(=O)N[C@@H](Cc3ccccc3)C(=O)O)CC2)cc1 | -24 | 6 | 1 | -4 | 2 | 1
CN(C)C(=O)c1cccc(-c2cnc3c(NC=O)cc(-c4ccccc4Cl)cn23)c1 | 32 | 44 | 28 | -6 | nt | nt
COc1cccc(/C=C2/Sc3ccc(C(=O)NCCN4CCCCCC4)cc3NC2=O)c1 | 2 | -18 | 100* | -12 | 74* | -19
COc1ccccc1N1C[C@@H]2C[C@@H](c3ccco3)N3CCC[C@@]23C1=O | -20 | -21 | 13 | -9 | 5 | 1

High-throughput results (PubChem BioAssay)
